Screening results from PubChem.
aSyn 5UTR act: Activators via SNCA 5'UTR binding, MLPCN; alpha-synuclein 5'UTR reporter, activators screen; activity score, % (tested at 7.5 µM), hits read low; hit rate 7.1% among 300,000; in the data active = activity score below about -60%
Of the large screens only hits and unclear results are named; the others gave an inactive call. The list is a sample of the results.

O=C(CSc1nnnn1-c1ccccc1)c1ccco1	aSyn 5UTR act -62.6
CCOc1ccccc1OCC(=O)N/N=C(\C)Cc1ccc(OC)cc1	none
O=C(Nc1ccc2oc(-c3ccccc3)nc2c1)C1CCCO1 (centres undefined)	aSyn 5UTR act -162
Cc1cccc(NC(=S)NNC(=O)c2csc(C)c2)c1	aSyn 5UTR act -76.7
Cc1ccc(Cc2nc(-c3ccccn3)no2)cc1	aSyn 5UTR act -94.6
NC(=O)N/N=C/c1ccc(OCc2cccc(Cl)c2)cc1	aSyn 5UTR act -73
O=C(CCOc1ccccc1F)N1CCN(c2ccccc2O)CC1	aSyn 5UTR act -75
O=C(NCCC1=CCCCC1)c1coc(=O)c(Br)c1	aSyn 5UTR act -65
Cc1ccc(Oc2ccc(Cl)cc2N)cc1	aSyn 5UTR act -85.3
C/C(=N\NC(=O)c1cc(-c2cccnc2)nc2ccccc12)c1ccccc1O	none
CCCC(C)C(=O)Nc1ccc2c(c1)OCCO2 (centres undefined)	aSyn 5UTR act -77
COc1ccc(/C=N/c2c(-c3ccco3)nc3ccccn23)cc1OC	aSyn 5UTR act -64
Brc1ccc(/C=N/Nc2ccc3ccccc3n2)cc1	aSyn 5UTR act -187
Brc1ccc(CSc2nnc(-c3ccco3)o2)cc1	aSyn 5UTR act -78.0
Cc1cc(N2CCOCC2)nc2ccc(NC(=O)CCC(=O)N3CCCCC3)cc12	aSyn 5UTR act -90
CCCOc1ccc(/C=C/c2c([N+](=O)[O-])c(=O)n(C)c(=O)n2C)cc1	aSyn 5UTR act -130
O=C(O)c1ccc(NC(=S)NC(=O)c2ccc(-c3ccccc3)cc2)cc1	aSyn 5UTR act -97
CC(C)C(=O)NCCc1nc(-c2ccc(Cl)cc2)no1	aSyn 5UTR act -99
Nc1nonc1-n1nnc(C(=O)N/N=C/c2ccc(OCc3cccc(Cl)c3)cc2)c1CN1CCCCC1	aSyn 5UTR act -136
COc1ccc(S(=O)(=O)N2c3ccc(F)cc3CCC2C)cc1 (centres undefined)	none
O=c1n(-c2ccc(Br)cc2)cnn1-c1ncccc1[N+](=O)[O-]	aSyn 5UTR act -101.1
CC(C)NCC(O)Cn1c2c(c3ccccc31)CCc1c-2cnn1-c1ccccc1 (centres undefined)	none
CCN(CC)CCNc1nc2cc(OC)c(OC)cc2c2nc(-c3ccccc3)nn12	aSyn 5UTR act -72.8
CC(C)c1ccc(CNc2ncc(Br)cn2)cc1	aSyn 5UTR act -153
Nc1ccc(Br)cc1-c1nc2ccccc2[nH]c1=O	aSyn 5UTR act -102
COc1ccc(/C(N)=N/OC(=O)c2ccc3c(c2)OCO3)cc1OC	aSyn 5UTR act -87
CC(=O)C(C)Oc1ccc2c3c(c(=O)oc2c1)CCCC3 (centres undefined)	aSyn 5UTR act -79
COc1ccc(C(=O)Nc2nnc(C(F)(F)F)s2)cc1	aSyn 5UTR act -144
COc1ccc(NC(=O)CSc2ccccn2)cc1	aSyn 5UTR act -78.7
C/C(=N\NC(=O)COc1ccccc1)c1cccs1	aSyn 5UTR act -85
COc1ccc(/C=C/C(=O)N(C)C2CCCCC2)cc1Br	aSyn 5UTR act -92
Cc1cc(C(=O)Nc2cnc3ccccc3c2)ccc1[N+](=O)[O-]	aSyn 5UTR act -132
COc1ccc(/C=C/C(=O)C(C(N)=O)=C2SCCS2)cc1	aSyn 5UTR act -109
N=c1oc2ccccc2cc1-c1nc(-c2ccc(Cl)cc2)cs1	aSyn 5UTR act -82
O=C(/C(=C(\O)c1ccccc1)c1nc2ccccc2[nH]1)c1ccccc1	aSyn 5UTR act -108
O=C(Nc1ccc(F)cc1F)c1cc2nc3c(c(C(F)(F)F)n2n1)CCCC3	aSyn 5UTR act -79
O=C1CC(c2ccccc2)Sc2nc3ccccc3n21 (centres undefined)	aSyn 5UTR act -196
O=C(N/N=C/c1cn(-c2ccccc2)nc1-c1cccs1)c1ccc(Cl)cc1	aSyn 5UTR act -65.8
Cc1cc(C(=O)N/N=C/c2c(C)nn(-c3ccccc3)c2C)c(C)o1	aSyn 5UTR act -69.2
CCCCCCc1ccc(N2C[C@H](C)[C@@H](CC(=O)NCc3ccccc3)C2=O)cc1	aSyn 5UTR act -82
CC(NC(=O)c1cc(COc2cccc(C(F)(F)F)c2)on1)c1nccs1 (centres undefined)	aSyn 5UTR act -61.8
CCCC(=O)Nc1ccc(-c2nc3ncccc3o2)cc1	aSyn 5UTR act -181
O=C(/C=C/c1cccs1)Nc1cccnc1	aSyn 5UTR act -175
O=C(NC1CCCCC1)c1ccc(-c2cccc([N+](=O)[O-])c2)o1	aSyn 5UTR act -126.9
Cc1ccc(OCc2nc(-c3ccccc3)no2)cc1	aSyn 5UTR act -122
O=C(Nc1ccc(Br)c(Cl)c1)c1ccco1	aSyn 5UTR act -162
Cc1ccc(C(=O)N2C(CC(=O)Nc3ccc(Cl)cc3)C(=O)NC3CCCCC32)cc1 (centres undefined)	aSyn 5UTR act -72
CC(=O)O[C@H]1C(=O)[C@]2(C)[C@H]([C@H](OC(=O)c3ccccc3)[C@]3(O)C[C@H](OC(=O)[C@H](O)[C@@H](NC(=O)c4ccccc4)c4ccccc4)C(C)=C1C3(C)C)[C@]1(OC(C)=O)CO[C@@H]1C[C@@H]2O	none
COc1ccc(NC(=O)NC(=O)c2ccccc2)cc1	aSyn 5UTR act -221
O=c1c2ccccc2oc2cc(-c3ccc4[nH]ccc4c3)ccc12	aSyn 5UTR act -97
COc1cc(NC(=O)c2ccccc2Cl)ccc1NC(=O)c1ccco1	aSyn 5UTR act -195
CCOC(=O)c1c(C)[nH]c(N=Nc2ccc(C)cc2)c1C	aSyn 5UTR act -271
CC(C)Oc1ccccc1/C=N/Nc1ccccc1[N+](=O)[O-]	aSyn 5UTR act -209.4
CC(=O)Nc1cccc2c1Cc1ccccc1-2	aSyn 5UTR act -159
Cc1cc(CNC(=O)Nc2ccc3c(c2)OCO3)nn1C	aSyn 5UTR act -80
Cc1ccc(C(=O)O/N=C(\N)Cc2cccs2)c(Cl)c1	aSyn 5UTR act -73
O=C(NC(=S)N1CCCCC1)c1csc([N+](=O)[O-])c1	aSyn 5UTR act -87
CC(C)CC(NC(=O)C1CCC(C)CC1)C(=O)Nc1ccc2c(c1)OCCO2 (centres undefined)	aSyn 5UTR act -62
Cc1ccc(OC(=O)NC2CCS(=O)(=O)C2)cc1C (centres undefined)	aSyn 5UTR act -122
Cc1cc(C)nc(N/N=C/c2ccccc2OCc2ccc(Br)cc2)n1	aSyn 5UTR act -143.7
COc1ccc(C2CC(c3ccccc3)=NN2C(=O)c2cccs2)cc1 (centres undefined)	aSyn 5UTR act -92
Cc1ccc(C(=O)O/N=C(\N)Cc2ccc([N+](=O)[O-])cc2)c(Cl)c1	aSyn 5UTR act -73
O=C(COc1ccc(Cl)cc1Br)Nc1ccncc1	aSyn 5UTR act -146
CC(C)(C)c1ccc(C(=O)Nc2cccc3c(=O)[nH][nH]c(=O)c23)cc1	aSyn 5UTR act -68
Clc1ccccc1-c1nc(-c2ccccc2)n[nH]1	aSyn 5UTR act -214
N#C/C(=C(\O)c1ccco1)c1ccccn1	aSyn 5UTR act -91
O=C(Nc1ccc(NC(=O)c2cccs2)cc1Cl)c1ccco1	aSyn 5UTR act -154
Clc1ccc2nc(CSCc3ccccc3)cn2c1	aSyn 5UTR act -166.8
COc1ccc(OC)c(-c2cc(C(=O)Nc3c(C)nn(Cc4ccccc4Cl)c3C)no2)c1	none
Cc1ccc(C)c(OCC(=O)Nc2cccc(C(=O)O)c2)c1C	aSyn 5UTR act -110.2
CN(C)c1ccc(C(=O)/C=C/c2ccc(Br)cc2)cc1	aSyn 5UTR act -78.8
COc1ccc(C(=O)N2CCN(Cc3ccc4c(c3)OCO4)CC2)cc1[N+](=O)[O-]	none
O=C(c1ccc(COc2ccccc2[N+](=O)[O-])o1)N1CCCCCC1	aSyn 5UTR act -80
CC(C)Cn1c(/C=N/Nc2nc3ccccc3[nH]2)nc2ccccc21	aSyn 5UTR act -337
Cc1ccc(OCc2ccc(C(=O)Nc3nc4ccccc4n3Cc3ccccc3)o2)c([N+](=O)[O-])c1	none
Brc1ccccc1/C=N/Nc1ccc2ccccc2n1	aSyn 5UTR act -256
CCOc1cccc(C(=O)Nc2cccc(-c3nnc(-c4ccccc4)o3)c2)c1	aSyn 5UTR act -77
COc1ccc(-c2nnc(-c3ccccc3)o2)cc1OC	aSyn 5UTR act -168
CCc1cc(C(=O)Nc2ccc(C)cc2Br)cs1	aSyn 5UTR act -255
Cc1ccsc1/C=C1/SC(N2CCOCC2)=NC1=O	aSyn 5UTR act -79.6
O=C(Nc1cccc(/C=C/c2nc3ccccc3c(=O)[nH]2)c1)c1ccccc1Cl	aSyn 5UTR act -131.8
